# BJeLR lethal: BJeLR cell viability loss | BJeLR (HRASV12) viability, CellTiter-Glo ATP luminescence, 48 h | inhibition, % (no concentration beside the values) | 300,000 compounds, 0.17% hits; in the data active means inhibition above about 50%; inconclusive means no clear call, values can overlap the other calls
# RecA intein inh: blocks M. tuberculosis RecA intein splicing; P9WHJ3; cell-free RecA intein splicing, fluorescence; inhibition, % (no concentration beside the values); 290,000 compounds, 0.75% hits; AID 2221; in the data active means inhibition above about 30%; inconclusive means no clear call, values can overlap the other calls
# Target sequence (P9WHJ3 whole entry, looked up): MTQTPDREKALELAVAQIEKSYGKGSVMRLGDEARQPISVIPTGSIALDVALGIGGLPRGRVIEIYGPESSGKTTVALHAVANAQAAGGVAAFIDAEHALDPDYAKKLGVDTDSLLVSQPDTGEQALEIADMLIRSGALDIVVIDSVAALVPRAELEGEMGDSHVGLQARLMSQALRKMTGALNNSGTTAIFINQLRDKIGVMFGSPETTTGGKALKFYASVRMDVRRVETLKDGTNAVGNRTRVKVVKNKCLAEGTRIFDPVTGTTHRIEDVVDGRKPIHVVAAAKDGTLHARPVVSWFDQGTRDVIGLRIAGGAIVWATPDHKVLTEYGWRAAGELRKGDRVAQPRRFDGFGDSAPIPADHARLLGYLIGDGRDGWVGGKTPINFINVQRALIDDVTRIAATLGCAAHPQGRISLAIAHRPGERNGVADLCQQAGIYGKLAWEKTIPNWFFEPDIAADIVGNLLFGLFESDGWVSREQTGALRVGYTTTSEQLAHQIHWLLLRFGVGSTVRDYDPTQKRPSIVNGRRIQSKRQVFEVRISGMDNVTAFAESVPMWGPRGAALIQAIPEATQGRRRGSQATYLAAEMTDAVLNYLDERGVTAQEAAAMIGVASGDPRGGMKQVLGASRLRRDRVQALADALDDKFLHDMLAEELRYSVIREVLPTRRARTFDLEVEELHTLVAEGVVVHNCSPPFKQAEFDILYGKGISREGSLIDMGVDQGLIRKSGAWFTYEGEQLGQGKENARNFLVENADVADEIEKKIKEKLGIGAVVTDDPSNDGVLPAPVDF
# PrP 5UTR inh: inhibition of PrP 5' UTR reporter expression; cell-based PrP 5' UTR mRNA reporter, plate reader; inhibition, % (no concentration beside the values); 340,000 compounds, 0.35% hits; AID 488862; in the data active means inhibition above about 52%
# PfHsp40 rescue: restores yeast growth despite PfHsp40 toxicity; S. cerevisiae expressing PfHsp40, growth rescue, ATP luminescence; growth rescue, % at 12.5 µM; 340,000 compounds, 0.68% hits; AID 504582; in the data active means growth rescue above about 28%, passing the limit was not always enough; inconclusive means no clear call, values can overlap the other calls;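 further: yeast W303a lacking pdr1 and pdr3 grown in galactose medium; growth measured after three days at 30 °C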
# PriA SSB inh: blocks PriA binding to SSB C-terminal tail | AlphaScreen SSBct-PriA binding, biotinylated peptide | inhibition, % at 33 µM | 430,000 compounds, 0.6% hits | AID 1272365; in the data active means inhibition mostly above about 37%, no sharp cut-off; inactive means mostly below about 20%
# PrPC surface inh: reduces human prion protein on the cell surface; inhibition, % at 13.8 µM; cell surface PrPC, TR-FRET read-out; P04156; 370,000 compounds, 0.43% hits; AID 720596; in the data active means inhibition above about 24%
# Numbers stand for hits; i = inactive; ? = inconclusive; nt = no result shown; ! = not confirmed by another sample. In the library only some 1.9% were active in any assay of this set; here they are far more common.
SMILES,BJeLR lethal,RecA intein inh,PrP 5UTR inh,PfHsp40 rescue,PriA SSB inh,PrPC surface inh
CCN(CC)CCN(C(=O)c1ccc(S(=O)(=O)N(C)C2CCCCC2)cc1)c1nc2ccc(F)cc2s1,nt,nt,nt,nt,i,nt
O=C(CF)NC(Nc1cccc2cccnc12)C(Cl)(Cl)Cl (stereo unspecified),i,i,i,i,73,i
Cn1c(=O)cc2c3c(c(Br)ccc31)C(=O)c1ccccc1-2,nt,nt,nt,nt,i,nt
O=C(NCC(=O)N1CCO[C@H](c2ccccc2)C1)c1ccccc1F,nt,nt,nt,nt,i,nt
CCCc1c(C(=O)Nc2nccs2)nnn1-c1ccc(OC)cc1,nt,nt,nt,nt,i,nt
COC(=O)C(=NNc1ccc(Cl)cc1)Sc1nnc(-c2ccc(OC)cc2)n1C,nt,nt,nt,nt,116,nt
CN(C)CCN(C(=O)c1cccc2ccccc12)c1nc2cc3c(cc2s1)OCO3,i,i,i,i,46.8,i
Cc1ccc(NC2=C(Cl)C(=O)OC2OC(=O)c2ccco2)cc1C (stereo unspecified),i,54.0,i,i,i,i
Cc1cc(F)ccc1S(=O)(=O)Nc1ccc2c(c1)CN(C(=O)c1cccs1)CC2,nt,nt,nt,nt,i,nt
Cc1cccc(NS(=O)(=O)c2cc(C(=O)NCc3ccccn3)ccc2C)c1,i,i,i,i,i,i
Cc1ccc2c(c1)C(c1ccncc1)=NNC(c1ccccc1)=N2,i,i,i,i,i,i
Brc1ccc2[nH]ncc2c1,i,i,i,i,i,i
Nc1ccccc1O,nt,nt,i,60,i,nt
CCOn1c(=O)c(-c2cccc3ccccc23)[n+]([O-])c2ccccc21,i,i,i,i,i,i
CNc1nc(NCc2ccccc2)c2ccccc2n1,i,i,i,i,i,i
COc1ccccc1OCC(=O)NCCc1ccc2c(c1)CCCN2C,nt,nt,nt,nt,45,nt
Cc1ccc(-n2c(Cc3cccn3C)nnc2SCC(=O)Nc2ccc3c(c2)OCO3)cc1,i,nt,i,i,39,i
O=c1c(=O)n(-c2cccc3ccccc23)ccn1Cc1ccccc1,nt,nt,nt,nt,i,nt
CCCN1CCCc2cc(CCNS(C)(=O)=O)ccc21,nt,nt,nt,nt,70.0,nt
CC(C)S(=O)(=O)c1ccc(CC(=O)N2CCC(Oc3ncccc3Cl)CC2)cc1,nt,nt,nt,nt,i,nt
CCOC(=O)Nc1ccc2c(c1)Nc1ccccc1S2,i,i,i,i,53,i
COc1ccc(N2CCN(C(=O)Cc3csc(Nc4ccc(F)cc4)n3)CC2)cc1,nt,nt,nt,nt,i,nt
CS(=O)(=O)c1ccc(C(=O)NNC(=O)c2cc(-c3ccccc3)n[nH]2)cc1,nt,nt,i,i,i,i
C[C@]12C(=O)N(c3ccc(F)cc3)C(=O)N1[C@H]1c3ccccc3OC[C@@H]1[C@H]2c1ccccc1,nt,nt,i,93.8,i,i
CC(C)Nc1nc(-c2ccccn2)nc(-c2ccccc2)c1C#N,i,i,i,i,i,i
SMILES,BJeLR lethal,RecA intein inh,PrP 5UTR inh,PfHsp40 rescue,PriA SSB inh,PrPC surface inh
CC(=O)Oc1cc2cccc(OC(C)=O)c(=O)c2c(OC(C)=O)c1OC(C)=O,i,i,i,158,i,nt
CC(C)CNS(=O)(=O)c1ccc2nc(NC(=O)c3ccccn3)sc2c1,nt,nt,nt,nt,96,nt
CCOC(=O)[C@]12Cc3cc(OC)ccc3[C@H]1N(C1CCCCC1)C(=O)c1cc(OC)ccc12,nt,nt,nt,nt,nt,i
CCn1cc(C(=O)NCCc2csc(-n3cccn3)n2)c(=O)c2ccc(C)nc21,nt,nt,nt,nt,i,nt
CNc1cc(CSC)nc(SCc2ccc(Cl)cc2Cl)n1,i,i,i,308,i,i
Cc1cccc(NC(=S)N/N=C/c2ccc([N+](=O)[O-])s2)c1,i,i,i,56.3,nt,i
O=c1c(-c2cccc3ccccc23)[n+]([O-])c2ccccc2n1O,i,i,i,81,i,i
C/C(=N\Nc1ccc2nncn2n1)c1ccccn1,62,i,nt,nt,nt,i
COc1ccc(Nc2oc(COc3ccccc3F)nc2C#N)cc1,i,41,i,i,i,i
CCOC(=O)c1ccc(NC(=O)C(C)N2C(=O)c3ccccc3C2=O)cc1 (stereo unspecified),i,nt,i,i,i,i
Fc1cccc(Cl)c1-c1noc(C2CNC2)n1,nt,nt,nt,nt,i,nt
CCCN(CCC)S(=O)(=O)c1ccc(C(=O)NCc2n[nH]c(=S)n2-c2ccc(Cl)c(Cl)c2)cc1,i,nt,i,i,45!,i
CSc1cccc(NC(=O)/C=C/c2cccc(Cl)c2)c1,i,i,i,245.2,i,i
CC(OC(=O)c1ccccc1C(=O)N(C)c1ccccc1)C(=O)Nc1ccc(C(N)=O)cc1 (stereo unspecified),i,i,i,i,i,i
COc1ccc(-c2cc(=O)oc3c(C)c(OCC(=O)N(C)C)ccc23)cc1,i,i,i,i,i,i
COc1cc(Br)cc2cc(C(=O)Oc3cccc4cccnc34)c(=O)oc12,nt,nt,nt,nt,89,nt
Cc1cccc(N=NC(=S)NNc2cccc(C)c2)c1,nt,nt,i,i,52,i
CC1CC(NC(=O)CN2C(=O)c3ccccc3S2(=O)=O)CC(C)(C)C1 (stereo unspecified),nt,nt,nt,nt,i,nt
O=C(N/N=C/c1ccc(O)c2ncccc12)c1cccc(Br)c1,i,i,i,105,nt,i
CC(C)[C@H]1C=C(C(=O)O)O[C@@H](OCCCCO)C1,i,i,i,56,i,i
Cc1cc2cc(CN(Cc3ccc4c(c3)OCO4)C(=O)c3cnccn3)c3nnnn3c2cc1C,i,i,i,i,39,i
CO[C@@](C)(CNC(=O)c1ccccc1SC)c1ccccc1F,nt,nt,nt,nt,i,nt
Cc1cc(C)c(S(=O)(=O)Nc2cc(Cl)c(O)c3ccccc23)cc1C,nt,nt,nt,nt,i,nt
Clc1cc2c(c3ncccc13)OCN(CCC1=CCCCC1)C2,nt,nt,nt,nt,95,nt
CC(/C=C1\SC(=S)N(CCS(=O)(=O)O)C1=O)=C\c1ccccc1,nt,nt,nt,nt,i,nt
SMILES,BJeLR lethal,RecA intein inh,PrP 5UTR inh,PfHsp40 rescue,PriA SSB inh,PrPC surface inh
CCOC(=O)CSCC(=O)N1N=C(c2cccs2)CC1c1ccc(F)cc1 (stereo unspecified),i,32,i,i,i,i
O=C(CCc1ccc(=O)n(Cc2ccccc2)n1)Nc1ccncc1,nt,nt,nt,nt,i,nt
COC(=O)c1sc(-c2ccccc2)cc1NC(=O)c1ccc(N2C(=O)CCC2=O)cc1,nt,nt,nt,nt,i,nt
O=C(NN=Cc1c(O)ccc2ccccc12)c1ccc[n+](CCO)c1,nt,nt,nt,nt,41.2,nt
CCCc1cc(C(N)=O)c(NC(=O)c2ccoc2C)s1,i,i,i,i,i,i
O=C(CSc1nc(-c2ccccc2)c(-c2ccccc2)[nH]1)NCc1ccco1,i,i,i,i,41.5,i
NNc1nc(-c2ccccn2)nc2c1CCC2,nt,nt,nt,nt,165,nt
CS(=O)(=O)N1N=C(c2ccc(Cl)cc2)CC1c1ccco1 (stereo unspecified),nt,nt,nt,nt,i,nt
Cc1nc2ccccc2c2oc(C(=O)N3CCC(N4CCCCC4)CC3)cc12,nt,nt,i,i,i,nt
COc1cccc(N2C[C@@H](C(=O)Nc3c(C(=O)Nc4ccc5c(c4)OCCO5)oc4ccccc34)CC2=O)c1,nt,nt,nt,nt,69,nt
CC(C)c1ccc2c(c1)C1(NN=C(c3ccccc3)S1)C(=O)N2 (stereo unspecified),i,i,i,41,i,i
COc1ccccc1C(C)Nc1ccc(S(=O)(=O)N2CCCC2)cc1[N+](=O)[O-] (stereo unspecified),nt,nt,nt,nt,i,nt
c1ccc(-c2nc(N3CCCCCC3)nc(-n3ccnc3)n2)cc1,i,45.9,i,i,i,i
O=C(NN=Cc1c(O)n(Cc2ccc(F)cc2)c(=O)[nH]c1=O)c1ccccc1,nt,nt,nt,nt,i,nt

# Bioassay records deposited in PubChem by several laboratories.
